Screening data (PubChem BioAssay)
KOR antag MB = antagonists of human kappa opioid receptor OPRK1, Maybridge library | P41145 | OPRK1 cells, antagonist mode, fluorescence readout | AID 652031 | hit rate 0.4% among 16,000 | inhibition, % at 9 µM; in the data active = inhibition above about 50%
TLR4 MyD88 blk = blocks binding of human TLR4 to MyD88; O00206; Cell-based TLR4-MyD88 binding inhibition assay; inhibition, % at 10 µM; hit rate 0.06% among 16,000; in the data active = inhibition above about 45%
Target sequence (O00206 whole entry, looked up): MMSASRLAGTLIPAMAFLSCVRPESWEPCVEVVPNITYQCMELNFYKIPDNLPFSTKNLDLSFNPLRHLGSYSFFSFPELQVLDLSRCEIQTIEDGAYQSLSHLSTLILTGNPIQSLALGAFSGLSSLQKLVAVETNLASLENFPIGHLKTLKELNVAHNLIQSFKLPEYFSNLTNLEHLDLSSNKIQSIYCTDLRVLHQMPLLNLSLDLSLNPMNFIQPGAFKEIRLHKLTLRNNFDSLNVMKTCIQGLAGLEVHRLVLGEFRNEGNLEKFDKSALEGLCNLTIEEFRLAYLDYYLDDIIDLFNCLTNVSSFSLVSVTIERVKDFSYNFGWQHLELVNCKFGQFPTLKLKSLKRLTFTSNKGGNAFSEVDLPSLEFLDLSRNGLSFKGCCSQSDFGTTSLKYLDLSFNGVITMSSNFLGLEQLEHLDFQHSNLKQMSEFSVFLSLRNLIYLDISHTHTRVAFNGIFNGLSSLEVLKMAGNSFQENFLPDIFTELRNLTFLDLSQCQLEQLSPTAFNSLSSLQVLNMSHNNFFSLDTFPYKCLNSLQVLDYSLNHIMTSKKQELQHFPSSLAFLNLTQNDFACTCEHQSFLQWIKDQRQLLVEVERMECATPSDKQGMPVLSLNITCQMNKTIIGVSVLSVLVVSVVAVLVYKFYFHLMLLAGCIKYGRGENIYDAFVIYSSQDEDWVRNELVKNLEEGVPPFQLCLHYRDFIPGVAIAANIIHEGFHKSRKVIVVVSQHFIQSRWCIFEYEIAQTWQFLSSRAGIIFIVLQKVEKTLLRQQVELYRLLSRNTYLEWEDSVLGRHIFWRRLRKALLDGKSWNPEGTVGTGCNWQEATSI
PME-1 Maybridge = PME-1 (human) inhibition, Maybridge primary screen. recombinant PME-1, FP-Rh probe fluorescence polarization. inhibition, % at 9 µM. hit rate 0.5% among 16,000; in the data active = inhibition above about 30%
rat GALR2 ag = GALR2 (rat) receptor agonism | O08726 | cell-based GALR2 agonist screen | activation, % at 10 µM | hit rate 0.5% among 16,000 | AID 833; in the data active = activation above about 15%
S1P1 ag = activates the human S1P1 receptor. activation, % at 4.5 µM. hit rate 1.5% among 16,000. S1P1 agonist cell-based reporter assay. AID 1044. P21453; in the data active = activation above about 80%
Each line names hits and unclear results; the compound was inactive in the other large screens. Hits are enriched below; roughly 2.8% of the tested compounds scored in any of these assays.

OC(c1ccccc1)c1ccc2ccccc2c1 (configuration not stated)	none
c1ccc(-c2cc3ncnc(NCc4ccc5c(c4)OCO5)c3s2)cc1	KOR antag MB 61
Cc1ccc(S(=O)(=O)n2nccc2-c2c(C)nc3ccccn23)cc1	S1P1 ag 88
Cc1ccc(NC(=O)Nc2ccc(OCc3ccccc3)cc2)cc1NS(C)(=O)=O	S1P1 ag 88
CCOC(=O)C1CCN(Cc2cccc(NC(=O)c3ccco3)c2)CC1	KOR antag MB 56
N#C/C(=C\Nc1ccc(F)c(Cl)c1)C(=O)C1CC1	none
Cc1cccc(NC(=O)NC(=O)/C=C/c2cccs2)n1	none
N#C/C(=N\O)C(=O)c1ccc(Cl)cc1	none
CCOc1ncnc2c1nnn2Cc1ccccc1Cl	rat GALR2 ag 20
CSC(=NCc1c(N(C)C)cccc1N(C)C)NS(=O)(=O)c1ccccc1	S1P1 ag 95
Cc1nc(C(F)(F)F)ccc1C(=O)N1CCN(c2nc3ccc(Cl)cc3s2)CC1	S1P1 ag 88
CCNc1nc2ccc(Cl)cc2nc1NCC	none
CCN(CC)c1ccc(N=Nc2ccc(Br)cn2)c(O)c1	S1P1 ag 86
COC(=O)c1cnn(-c2ccc(Cl)cc2)c1C=C(C#N)C#N	KOR antag MB 75
CCOC(=O)CC(C)(C)CC(=O)C1CNC2=C(C1)C(=O)CC(C)(C)C2 (configuration not stated)	none
CC1=NN(c2ccccc2)C(=O)/C1=C\c1ccc(-c2cccc([N+](=O)[O-])c2)o1	none
Cc1nn(-c2ccccc2)nc1C(=O)NNC(=O)NC(=O)c1ccccc1Cl	none
CCCCCCCCCCCC(=O)NN	none
CCOC(=O)/C(C#N)=N/Nc1ccsc1C(=O)OC	none
CN(C)c1cc(C(F)(F)F)nc2c(Cl)c(C(C)(C)C)nn12	none
Cc1nc(C(F)(F)F)ccc1C(=O)N1CCSCC1	none
CCOC(=O)c1ccc(Oc2ccc(Cl)cc2Cl)c([N+](=O)[O-])c1	S1P1 ag 94
N#C/C(=C\Nc1ccc2c(c1)OCCO2)C(=O)c1ccc(Cl)cc1	S1P1 ag 85
S=C(NCc1ccco1)Nc1ccc(C2=NCCO2)cc1	none
CC(C)Nc1c(-c2ccccc2)oc2ccc(C(=O)O)cc2c1=O	rat GALR2 ag 28
CN(C)c1cc(Nc2ccccc2)c2c(=O)n(C)c(=O)n(C)c2n1	none
Clc1ccc(-n2nnc(/C=C/C=C/N3CCOCC3)n2)cc1	rat GALR2 ag 30
O=[N+]([O-])c1cccc(-c2ccc(/C=N/NC(=S)NCc3ccco3)o2)c1	PME-1 Maybridge 36
COc1ccc(/C(C#N)=C/c2cnc(-c3ccccc3)[nH]2)cc1	PME-1 Maybridge 50
N/C(=N\NC(=O)c1ccco1)c1ccccn1	none
O/N=C/c1ccc(-c2cc(C(F)(F)F)cc(C(F)(F)F)c2)o1	S1P1 ag 92
N#CC(C#N)=NNc1ccc(F)cc1F	S1P1 ag 105
CCOC(=O)Cc1c(C)[nH]n(-c2ccccc2)c1=O	none
N/C(=N\OS(=O)(=O)c1ccc(Cl)cc1)c1ccc(C(F)(F)F)cc1	none
CCCCCCCCCCOc1ccc(C(C)=O)cc1	none
N#CC(C#N)=NNc1ccc(Cl)c(Cl)c1C#N	none
Clc1ccc2nc3c(nc2c1)Nc1ccccc1S3	KOR antag MB 90
CSC1=C(C#N)C(O)(c2cccs2)N=C(C(F)(F)F)N1 (configuration not stated)	none
Cc1ccc(CSc2nnc(-c3cnccn3)s2)cc1	S1P1 ag 93
CN(C)c1ccc(NC(=O)Nc2ccc(OCc3ccccc3)cc2)cc1	none
C#Cc1cccc(NC(=O)c2sc3nc4c(c(-c5cccs5)c3c2N)CCCC4)c1	KOR antag MB 65
N#C/C(=N\Nc1ccc(F)cc1)C(=O)c1ccc(Cl)cc1	S1P1 ag 103
O=c1c(C=Nc2ccccc2)c(Nc2ccccc2)[nH]n1-c1ccccc1	PME-1 Maybridge 84
O=[N+]([O-])c1ccc(-c2ccc(/C=N/NC(=S)Nc3cccc(F)c3)o2)cc1	KOR antag MB 152
COc1ccc(CCN2C(=O)CCC(C(=O)O)C2c2cc(OC)c(OC)c(OC)c2)cc1OC (configuration not stated)	S1P1 ag 116
CCOC(=O)c1ccc(OCCOC)c(OCCOC)c1	none
Cc1nn(-c2ccccc2)nc1C(=O)NNC(=O)CSCc1cccc2ccccc12	S1P1 ag 89
CCOC(=O)c1nnc2c3c(-c4ccccc4)c(-c4ccccc4)nnc3nn2c1C	S1P1 ag 101
O=C(CSc1c(F)c(F)c(F)c(F)c1F)Nc1ccc(C2SCCS2)cc1	PME-1 Maybridge 147
Nc1nc(N)c(Br)c(=O)[nH]1	none
Cc1onc(-c2c(F)cccc2Cl)c1C(=O)Oc1ccccc1	S1P1 ag 95
Fc1ccc(CSc2nnc(-c3ccncc3)s2)cc1	S1P1 ag 101
N#Cc1c(Cl)cccc1Oc1ccc(S(=O)(=O)NNc2c(Cl)cncc2Cl)cc1	S1P1 ag 108
COC(=O)c1cnn(-c2ccc(Cl)cc2)c1C=Nc1ccc(C)cc1	none
OCc1ccc(-c2cc(C(F)(F)F)cc(C(F)(F)F)c2)o1	none
CC(Oc1ccc2oc3ccccc3c(=O)c2c1)C(=O)O (configuration not stated)	none
COc1ccc(S(=O)(=O)Nc2cccc(-c3ncon3)c2)cc1OC	none
O=C(NCc1ccccn1)c1cccnc1SCCS(=O)(=O)c1cccc(C(F)(F)F)c1	S1P1 ag 117
OC(COc1ccc(C23CC4CC(CC(C4)C2)C3)cc1)CN1CCCCC1 (configuration not stated)	rat GALR2 ag 27
N#Cc1c(Cl)cccc1Oc1ccc(S(=O)(=O)Nc2ccc(N3CCCCC3)cc2)cc1	none
CC(=O)n1nccc1-c1c(C)nc2ccccn12	none
CC(=O)Nc1cccc(OCCCNS(=O)(=O)c2ccc(Oc3cccc(Cl)c3C#N)cc2)c1	S1P1 ag 93
CCc1ccc(-n2nnnc2/C=C/N2CCOCC2)cc1	none
Cc1nc2nc(N)[nH]c(=O)c2nc1C	S1P1 ag 111
CN(CCC#N)c1ccc(C=NCCCN=Cc2ccc(N(C)CCC#N)cc2)cc1	S1P1 ag 101
CCOC(=O)C1CCN(c2ccccc2CN2CCN(c3ccccc3OCC)CC2)CC1	none
S=C(NCc1ccco1)Nc1cccnc1	S1P1 ag 120
CSc1ccc(C2C(C#N)=C(N)OC3=C2CCc2ccccc23)cc1 (configuration not stated)	none
CCOC(=O)c1c(C)nsc1N/N=C(\C#N)C(=O)c1ccc(Cl)cc1	S1P1 ag 113
COC(=O)/C(C#N)=C(\NC(=O)c1ccccc1)SC	none
O=C(CSc1nnc(-c2cnccn2)s1)c1cccc(C(F)(F)F)c1	none
CCCCCCCCCCCC(=O)ON1C(=O)CCC1=O	KOR antag MB 50
O=[N+]([O-])c1ccc(N2CCN(c3ccc([N+](=O)[O-])cc3CO)CC2)c(CO)c1	S1P1 ag 82
Cc1cc(C)n(-c2ncnc3c2nnn3Cc2ccccc2Cl)n1	none
FC(F)(F)c1ccnc(NCc2ccc3c(c2)OCO3)n1	none
COc1ccc(-c2cc(-c3ccc(OC)cc3)c3c(=O)n(C)c(=O)n(C)c3n2)cc1	S1P1 ag 81 (no result: TLR4 MyD88 blk)
COCCOc1cc2ncnc(N3CCC(C(=O)O)CC3)c2cc1OCCOC	S1P1 ag 113
